Results from PubChem BioAssay AID2016 (NMMLSC, 2009).
Among all 330,000 compounds or so, about 1,700 (0.52%) were called active. The full list was thinned out, with actives kept by preference. A number with no mark means an inactive call.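 How the source made its calls: active means GFP response versus DMSO above a set limit, roughly screen mean plus 3 SD (cut at about 180% in these data); inconclusive means fewer than 70 cells counted for a yeast strain; inactive means the rest.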

Assay: TOR pathway GLN3 branch reporter MEP2-GFP changes – S. cerevisiae, multiplex flow cytometry, MLPCN library, primary screen (AID 2016);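 further: median GFP fluorescence of the barcode-gated MEP2-GFP cells per well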
Details: S. cerevisiae MEP2-GFP strain, 3 h, at 10 µM, hits give high values, 100% = DMSO control level

| SMILES | GFP response vs DMSO |
| --- | --- |
| COc1ccc(C(=O)NN(C)c2nc(-c3ccccc3)cc(C)c2S(C)(=O)=O)cc1 | 287% [may fluoresce violet] (active) |
| OCc1nc(CO)n(Cc2ccccc2)n1 | 276% [may fluoresce violet] (active) |
| Cc1ccccc1NC(=O)C1CCCN(C(=O)NCc2ccccc2)C1 (stereo unspecified) | 105% |
| Cc1cccc(NC(=O)c2ccc3nsnc3c2)c1C | 100% |
| CC(C)CNC(=S)NC(=O)c1ccc(Cl)cc1 | 100% |
| CCOc1cc(N2CCOCC2)c(OCC)cc1NC(=O)COc1cccc2cccnc12 | 295% [may fluoresce violet] (active) |
| Cc1cccc(-c2nc(CS(=O)CC(=O)NC(C)CCc3ccccc3)c(C)o2)c1 (stereo unspecified) | 98.7% |
| CSc1ccc(C#N)cc1NC(=O)c1cccc(Cl)c1 | 102% |
| CCS(=O)(=O)Nc1ccc(C2=NN(C(C)=O)C(c3cccs3)C2)cc1 (stereo unspecified) | 107% |
| Cn1c2ccccc2c2c(C(=O)N3CCN(c4ccc(F)cc4)CC3)cn(C3CCCC3)c(=O)c21 | 116% |
| CC(=O)Nc1ccc(Nc2nc3c(S(=O)(=O)c4ccc(C)c(C)c4)nnn3c3ccccc23)cc1 | 103% |
| CC(C)(C)OC(=O)c1c(N)n(CCCN2CCCC2=O)c2nc3ccccc3nc12 | 107% |
| Cc1c(NC(=O)Nc2cccc([N+](=O)[O-])c2)c(=O)n(-c2ccccc2)n1C | 103% |
| CC12c3ccccc3C(c3ccccc31)C1C(=O)N(Cc3cccnc3)C(=O)C12 (stereo unspecified) | 107% |
| Cc1c(NC(=O)c2c([N+](=O)[O-])cnn2C)c(=O)n(-c2ccccc2)n1C | 284% [may fluoresce violet] (active) |
| Cc1nc2ccccc2c(=O)n1NC(=O)c1ccccc1 | 99.1% |
| CC1CC(NC(=O)/C(C#N)=C/c2ccc[nH]2)CC(C)(C)C1 (stereo unspecified) | 90.7% |
| O=C(COC(=O)/C=C/c1cccc(Cl)c1)NCCc1ccccc1 | 114% |
| CCOC(=O)N1CCN(S(=O)(=O)c2ccc(Br)cc2)CC1 | 576% [may fluoresce violet] (active) |
| O=[N+]([O-])c1cccc(/C=N/Nc2ncc(Br)cn2)c1 | 239% (active) |
| CC(=O)O[C@]1(C(C)=O)CC[C@H]2[C@@H]3C=C(C)C4=CC(=O)CC[C@]4(C)[C@H]3CC[C@@]21C | 180% [may fluoresce violet] (active) |
| O=C(CSc1ncccn1)NCCc1ccccc1 | 96.5% |

| SMILES | GFP response vs DMSO |
| --- | --- |
| CC(C)(C)NC(=O)C(c1ccc(Cl)cc1)N(CCO)C(=O)c1snc(C(N)=O)c1N (stereo unspecified) | 97.4% |
| COc1ccc(Cn2c(C)c(C)c(C#N)c2NC(=O)Nc2ccc(F)cc2)cc1 | 99.5% |
| CCOc1ccc2nc(N(CCCN(C)C)C(=O)c3ccc(C(=O)c4ccccc4)cc3)sc2c1 | 104% |
| CC(=O)NC(CC(=O)Nc1ccc(S(=O)(=O)N2CCOCC2)cc1)c1ccccc1 (stereo unspecified) | 95.3% |
| O=C(Nc1ccccc1Cl)N1CCN(c2ccc3nncn3n2)CC1 | 97.1% |
| COc1ccc(-c2cn3cccnc3n2)cc1 | 101% |
| C=CCC1=C/C(=C\c2c(N)n3nc(CC(=O)N4CCOCC4)sc3nc2=O)C=C(OC)C1=O | 102% |
| O=C(N/N=C/c1ccc(Cl)c(Cl)c1)c1ccc2nc[nH]c2c1 | 97.5% |
| CCOCCOC(=O)C1=C(C)NC(=O)NC1c1ccc2c(c1)OCO2 (stereo unspecified) | 111% |
| Cc1ccc(C(=O)Nc2ccn(C)n2)cc1 | 109% |
| O=C(CSc1n[nH]c(=O)n1-c1ccccc1)Nc1ccccc1C(F)(F)F | 109% |
| O=C(NCc1ccncc1)C1CCN(C(=O)c2cccc(Cl)c2)CC1 | 465% [may fluoresce violet] (active) |
| FC(F)(F)Oc1ccc(-c2cn3cccnc3n2)cc1 | 471% [may fluoresce violet] (active) |
| O=C1/C(=C\Nc2ccccc2)CCN1c1ncccn1 | 127% |
| CCc1nc2ccccc2n(CCOCCOCCn2c(=O)c(CC)nc3ccccc32)c1=O | 105% |
| Cc1nn(C)c(C)c1C(C)NC(=O)c1ccc(OC2CCN(Cc3ccccn3)CC2)cc1 (stereo unspecified) | 111% |
| COc1ccc2c(c1)C(=C(C#N)C#N)C(=O)N2CCc1ccccc1 | 103% |
| CCCCC1N2CC3([N+](=O)[O-])CN1CC([N+](=O)[O-])(C2)C3(C)C (stereo unspecified) | 96.3% |
| Cc1cccc[n+]1CC(=O)c1ccccc1 | 113% |
| COc1ccc(CNC(=O)CN2CCC(n3nnc4cc(F)ccc43)CC2)cc1 | 88.8% |
| CC(=O)Nc1ccc(NC(=O)CC2CCCC2)cc1 | 779% [may fluoresce violet] (active) |
| O=c1c2ccccc2nc(N/N=C/c2ccccc2)n1O | 95.1% |

| SMILES | GFP response vs DMSO |
| --- | --- |
| OCC[C@H]1C[C@@H](O)[C@H](O)[C@]2(OCCCc3ccccc32)O1 | 96.7% |
| CCn1ncc(Br)c1C(=O)Nc1cc(C)ccc1F | 233% [may fluoresce violet] (active) |
| CN(Cc1ccc(F)cc1)C(=O)CN1C(=O)c2ccccc2S1(=O)=O | 95% |
| Cc1nc(-c2ccc(F)cc2)c(CC(=O)Nc2cc(S(=O)(=O)N3CCCCC3)ccc2C)s1 | 105% |
| COCC(C)OC(=O)c1c(N)n(CCCN2CCOCC2)c2nc3ccccc3nc12 (stereo unspecified) | 210% [may fluoresce violet] (active) |
| CCN(C[C@H]1N[C@@](Cc2ccccc2)(C(=O)OC)[C@H]2C(=O)N(Cc3ccccc3)C(=O)[C@@H]12)C(=O)c1ccc(C)cc1 | 84.7% |
| O=c1c2c(nc3nc[nH]n13)CCC2 | 532% [may fluoresce violet] (active) |
| COc1ccc(CCNC(=S)N2CCN(S(=O)(=O)c3ccc(F)cc3)CC2)cc1 | 103% |
| Cc1cc(C)cc(NC(=O)COc2coc(CN3CCN(c4ccccc4)CC3)cc2=O)c1 | 105% |
| COc1ccc(CNC(=O)CCN2C(=O)c3ccccc3C2=O)cc1 | 96.1% |
| CCOC(=O)c1c(NC(=O)CSc2nnc(CN3CCOCC3)n2C)sc2c1CCCC2 | 99.8% |
| CCCCn1c(N)c(N(CC)C(=O)c2ccc(N(C)S(=O)(=O)c3ccc(C)cc3)cc2)c(=O)[nH]c1=O | 98% |
| O=C(CS(=O)(=O)c1cn(Cc2ccc(Cl)cc2)c2ccccc12)N1CCOCC1 | 91.9% |
| CCOc1ccc(NS(=O)(=O)c2ccc(C(=O)NCC(c3ccccc3OC)N3CCCC3)cc2)cc1 (stereo unspecified) | 102% |
| COCCN1C(=O)N[C@@H](CCc2ccccc2)[C@H](C(C)=O)[C@H]1C | 86.4% |
| COc1ccccc1P(=O)(c1ccccc1)c1ccccc1NC(C)=O (stereo unspecified) | 83.1% |
| COc1ccc(NS(=O)(=O)c2cc(C(=O)Nc3ccccc3C(=O)O)ccc2C)cc1 | 95.4% |
| CC(=N\NC(=O)c1cc(Br)ccc1O)/C(=N/O)C(=O)Nc1ccccc1 | 102% |
| Cc1cc(NS(=O)(=O)c2ccc(NC(=O)c3cccc(OC(F)F)c3)cc2)nc(C)n1 | 92% |
| COc1ccccc1Nc1nnc(SC(C)C(=O)NC2CC2)s1 (stereo unspecified) | 100% |
| O=S(=O)(Nc1ccccc1)c1ccc(NS(=O)(=O)c2cccs2)cc1 | 94.2% |
| NCCCCCC(=O)N/N=C/c1ccc2nccnc2c1 | 673% [may fluoresce violet] (active) |

| SMILES | GFP response vs DMSO |
| --- | --- |
| N#Cc1cccc(NC(=O)COC(=O)c2ccccc2C(=O)c2ccc(Cl)c([N+](=O)[O-])c2)c1 | 112% |
| O=C(Cc1ccccc1)NNS(=O)(=O)c1ccc([N+](=O)[O-])cc1 | 94.8% |
| COCCN1C(=O)N[C@@H](c2ccccc2)C(C(=O)OC)=C1C | 91.3% |
| CCn1c(=S)[nH]c2sc3c(c2c1=O)CCCCC3 | 106% |
| CCOc1cc(/C=N/NC(=O)OC)ccc1OCCSc1ccc(Cl)cc1 | 94.9% |
| CCCC(=O)N(CCc1ccccc1)Cc1nc2ccccc2c(=O)[nH]1 | 85.6% |
| CC(C)(C)C(=O)/C(C#N)=C/c1ccc(O)cc1 | 95.4% |
| CCOc1ccccc1NC(=O)C12CC3CC(C1)CC(c1ccc(C)cc1)(C3)C2 | 97.6% |
| CCOc1ncccc1C(=O)OCC(=O)NC1CC1 | 100% |
| Cc1ccc(F)c(NC(=O)CCc2ccccc2)c1 | 93.7% |
| COC(=O)Nc1ncc(CN2C(=O)c3ccccc3C2=O)s1 | 109% |
| Cc1ccc2nc(-c3ccc(SCC(=O)Nc4cc(C)on4)nc3)[nH]c2c1 | 103% |
| Cc1cc(C)c(S(=O)(=O)NCCCN2CCOCC2)cc1Br | 103% |
| Cc1ccc(SCC2=NNC(=O)C2)cc1 | 249% [may fluoresce violet] (active) |
| COc1ccc(C)cc1NC(=O)CN1c2cccc3cccc(c23)S1(=O)=O | 101% |
| CCCCN1C(=O)c2ccc(C(=O)Nc3ccc(S(=O)(=O)N(C)C)cc3)cc2C1=O | 87.8% |
| CC[n+]1cc(C)ccc1/C=C/c1ccc(N(C)C)cc1 | 180% (active) |
| CC(=O)Nc1ccc(NC(=O)COC(=O)C2CCC(C(C)(C)C)CC2)cc1 (stereo unspecified) | 103% |
| O=C(c1cccs1)N(Cc1cc2ccccc2[nH]c1=O)CC1CCCO1 (stereo unspecified) | 103% |
| O=c1c(-c2cccc(Cl)c2)c[nH]n1-c1ccccc1 | 193% [may fluoresce violet] (active) |
